RORgamma inh = blocks mouse ROR gamma transcriptional activity; Drosophila S2 Gal4-RORgamma UAS-luciferase reporter, 20 h; Potency, µM (series often up to 53.6 µM), for inactives: top-dose activity change, negative = inhibition, most hits filed as inhibitors; actives 5.4% (n = 310,000); also: % is scaled to controls: 0 for no effect and ±100 for the full control effect; nearly all actives have a fitted effect of over 60% in size
Target sequence (P51450 whole entry, looked up, the tested form may be a part): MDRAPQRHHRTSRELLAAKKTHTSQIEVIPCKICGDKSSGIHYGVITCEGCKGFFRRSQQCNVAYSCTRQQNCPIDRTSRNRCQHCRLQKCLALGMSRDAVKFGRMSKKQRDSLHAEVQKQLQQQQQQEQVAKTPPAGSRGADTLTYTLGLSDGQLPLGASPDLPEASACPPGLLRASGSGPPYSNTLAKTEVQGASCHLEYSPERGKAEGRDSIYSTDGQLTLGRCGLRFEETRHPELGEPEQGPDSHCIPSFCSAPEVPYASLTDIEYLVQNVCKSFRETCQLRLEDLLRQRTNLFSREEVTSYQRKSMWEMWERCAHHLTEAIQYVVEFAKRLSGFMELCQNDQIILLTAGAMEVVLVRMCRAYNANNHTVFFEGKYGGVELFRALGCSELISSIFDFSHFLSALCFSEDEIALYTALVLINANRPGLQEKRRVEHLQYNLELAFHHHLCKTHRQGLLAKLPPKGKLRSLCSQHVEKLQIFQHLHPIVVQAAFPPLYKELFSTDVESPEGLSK
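Compounds are pin-transferred onto Drosophila Schneider cells expressing a copper-inducible Gal4–ROR gamma transactivation domain fusion. After 1 hr, copper sulfate is added to 700 uM final; luciferase is read 20 hr later.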
SW480 rereplic = inducers of DNA re-replication in SW480 colon cancer cells. SW480 DNA re-replication, Hoechst DNA content imaging, 48 h. Potency, µM (titrated, usually from 46.1 µM), without a hit: at the top dose re-replication activation, hits mostly activators. actives 1.8% (n = 340,000); also: % of control where 0% means no effect; nearly all actives have a fitted effect of over 55% in size
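Readout is total intensity of Hoechst-stained nuclei, excited at 405 nm and collected at 500-530 nm. Compound treatment lasted 48 hr at 37 C in 5% CO2 before staining.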
VP16 counter = Gal4-VP16 reporter inhibition counter-screen; Drosophila S2 Gal4-VP16 UAS-luciferase, luminescence, 20 h; actives 3.5% (n = 310,000); Potency, µM (series often up to 53.6 µM), for inactives: at the highest dose activity, negative = inhibition, most hits filed as inhibitors; AID 2546;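 also: Gal4-VP16 expression switched on by copper sulfate through the metallothionein promoter; % is scaled to controls: 0 for no effect and ±100 for the full control effect; nearly all actives have a fitted effect of over 50% in size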
KB-3-1 tox = kills parental KB-3-1 adenocarcinoma cells | KB-3-1 viability, CellTiter-Glo ATP luminescence, 72 h | Potency, µM (highest dose often 46.1 µM), usual class: cytotoxic | actives 1.4% (n = 400,000); also: % is scaled to controls: 0 for no effect and ±100 for the full control effect; nearly all actives have a fitted effect of over 60% in size
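KB-3-1 cells, DMEM (no phenol red) + 10% FBS; compound by pin transfer, 72 h, 37 °C. Readout: CellTiter-Glo luminescence after 10 min. Data normalized, curve-fitted.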
KB-V1 cytotox = kills drug-selected multidrug resistant KB-V1 cells; KB-V1 MDR cells viability, CellTiter-Glo, 72 h; Potency, µM (series often up to 46.1 µM), hits mostly cytotoxic; actives 3.4% (n = 400,000); also: % is scaled to controls: 0 for no effect and ±100 for the full control effect; nearly all actives have a fitted effect of over 60% in size
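KB-V1 MDR subline cells in DMEM (phenol-red free, 10% FBS) exposed to compounds in qHTS concentration series for 72 h at 37 degrees C. Viability read by CellTiter-Glo luminescence; concentration-effect curves fitted after normalization and correction.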
MCF10A rerep = inducers of DNA re-replication in MCF 10A breast cells; MCF 10A DNA re-replication, Hoechst nuclear intensity, 48 h; Potency, µM (top dose mostly 46.1 µM), for the others: top-dose activity, positive = re-replication, hits mostly activators; actives 2.9% (n = 350,000); AID 624296; also: % of control where 0% means no effect; nearly all actives have a fitted effect of over 50% in size
* = called active by the depositor; i = inactive; ? = inconclusive; . = no result given; [ ] = another dose, or the depositor's remark. An excerpt weighted towards active compounds, which were near 10% of everything screened. Calls follow the shape of the dose curve; as a rule, active = well fitted curve in the direction sought with a large enough effect; inconclusive = small, poorly fitted or top-dose-only effect, or another doubt; inactive = no such curve, though single readings can be large; an effect the other way counts as inactive or inconclusive. Potency is read from the fitted curve at half-maximal effect.

SMILES	RORgamma inh	SW480 rereplic	VP16 counter	KB-3-1 tox	KB-V1 cytotox	MCF10A rerep
COC(=O)c1ccc(COc2ccc(C)cc2[N+](=O)[O-])o1	23%	-9%	?	i	i	1.8µM*
CNC1CCc2cc(OC)c(OC)c(OC)c2-c2ccc(OC)c(=O)cc21 (centres undefined)	7%	0.12µM*	-7%	.	.	0.075µM*
OCc1nc2ccccc2n1C/C=C/c1ccccc1	-14%	-7%	14%	i	i	15%
COc1ccc(NC(=O)Nc2ccc(F)cc2F)c(C)c1	37%	-11%	9%	i	i	15%
COC(=O)c1ccc2c(=O)n(CCCCCC(=O)NCc3ccc(Cl)cc3)c(=O)[nH]c2c1	.	.	.	i	i	.
C/C(=N\NC(=O)c1ccccc1O)c1ccc(NC(=O)c2ccccc2)cc1	?	5%	?	i	i	-1%
COc1cc(/C=C2/CC/C(=C/c3ccc(O)c(OC)c3)C2=O)ccc1O	-41%	3%	?	?	?	?
N#Cc1c(N)nc(Sc2ccc(Cl)cc2)c(C#N)c1-c1ccccc1Cl	-5%	?	?	4.6µM*	23µM*	?
CCc1ccccc1NC(=O)C(=O)NCC(c1cccnc1)N1CCc2ccccc21 (centres undefined)	.	.	.	i	i	.
CC1CCN(S(=O)(=O)c2ccc3c(c2)c(=O)c(C(=O)NCc2cccs2)cn3C)CC1	-1%	-2%	-2%	i	i	0%
O=C(COc1cccc2ccccc12)NNC(=O)Nc1ccccc1	5%	-4%	1%	i	i	?
Cc1ccc(S(=O)(=O)N2CCN(S(=O)(=O)N3CCC(C)CC3)CC2)c(C)c1	-10%	1%	-7%	i	?	-1%
Cc1cc(C(=O)COC(=O)c2ccc(O)cc2O)c(C)n1-c1ccc(OC(F)F)cc1	.	0%	.	16µM*	?	?
CCCCCCCCCCCCCCCC(=O)OC(CC(=O)O)C[N+](C)(C)C (centres undefined)	.	0.58µM*	.	3.7µM*	i	-1%
O=C(NNC1=C(C(=O)C(F)(F)F)CCC1)c1cccc(O)c1	5µM*	?	3.5µM*	?	i	?
Nc1ccc2oc(-c3cc(Br)ccc3Cl)nc2c1	12%	-2%	5%	i	?	?
COc1cc(-c2cc(NC(C)=O)c3ncc(-c4ccc(F)cc4)n3c2)cc(OC)c1OC	.	.	.	i	16µM*	.
COc1ccc(OC)c(NC(=O)c2csnn2)c1	.	.	.	i	i	.
COc1cccc(CNC(=O)COC(=O)c2nc(Cl)c(Cl)c(Cl)c2Cl)c1	.	12µM*	.	?	i	7.3µM*
COc1cc(NC(C)=O)c2ncccc2c1[N+](=O)[O-]	4µM*	-3%	?	?	?	2%
O=S(Cc1ccc(Br)cc1)Cc1nnc(SCc2c(Cl)cccc2Cl)n1-c1ccccc1 (centres undefined)	?	-3%	?	i	0.82µM*	?
O=C1C=CC(=O)C(C2=C3C(=O)N(CCc4ccccc4)CC(=O)N3CCC2)=C1	?	?	7.9µM*	i	i	7.3µM*
CN(c1ccc(F)cc1)S(=O)(=O)N1CCCC(C(=O)NCCc2ccccc2)C1 (centres undefined)	.	.	.	i	i	.
CN(C)c1ccc(C(CNS(=O)(=O)c2ccc(F)cc2)c2c[nH]c3ccccc23)cc1 (centres undefined)	?	12%	-1%	?	?	21µM*
C[C@H](NC(=O)c1ncn2c1C(=O)N[C@@H](C)C2)C(=O)OC(C)(C)C	.	.	.	i	i	.
SMILES	RORgamma inh	SW480 rereplic	VP16 counter	KB-3-1 tox	KB-V1 cytotox	MCF10A rerep
CC(=NNC(=S)N1CCN(C2CCCCCC2)CC1)c1ccccn1	.	?	.	?	?	16µM*
COc1ccc(CCNC(=O)CSCc2ccc(Cl)cc2)cc1OC	19%	-1%	-7%	i	6.5µM*	6%
Cc1ccc(NC(=S)NCc2ccccc2)cc1[N+](=O)[O-]	?	2%	?	?	i	?
CCc1noc(C)c1C(=O)Nc1cc(S(=O)(=O)N2CCCCC2)ccc1N(C)C	.	-5%	.	i	?	-1%
O=C(c1ccc2c3n(nc2c1)-c1ccc(Cl)cc1CO3)N1CCOCC1	-3%	-5%	6%	i	?	11%
Nc1ccc(-n2c(N)c(C(=O)NCc3ccc4c(c3)OCO4)c3nc4ccccc4nc32)cc1	.	21µM*	.	i	i	16µM*
Cc1ccc(-c2csc(NC(=O)CN3C(=O)CCC3=O)n2)cc1	-5%	-1%	4%	i	i	-18%
COc1ccc(NC(=O)c2cccc(N3CCCS3(=O)=O)c2)c(OC)c1	.	.	.	i	i	.
Cc1nc(NCc2ccccc2)c2nc(-c3ccccc3)n(CCCN3CCOCC3)c2n1	-29%	.	-6%	.	.	.
COc1cc(C(=O)N2CCN(c3ccccc3Cl)CC2)ccc1OCC(=O)N1CCOCC1	.	-15%	.	i	i	-6%
CC1C(=O)CC(c2ccccc2)N(C)C1c1ccccc1 (centres undefined)	-31%	0%	3%	i	i	26µM*
Cc1ccc(OCCn2c(=S)[nH]c3ccccc32)c(C(C)C)c1	3.5µM*	4%	4µM*	15µM*	i	?
O=C(Nc1nc2ccccc2s1)c1c(F)cccc1Cl	18%	-53%	25%	?	i	16%
Cc1ccc2oc(=O)c(/C=C(\O)c3sc(C)nc3C)nc2c1	?	-4%	?	i	i	16%
Cc1ccc(C(c2sc3nc(-c4ccco4)nn3c2O)N2CCCCC2)cc1 (centres undefined)	.	.	.	i	i	.
